Consider eight compounds from publication PMC5540273 (PLoS ONE, 2017).

Holding throughout (conditions): concentration: 1 μM, replicates: in singlicate; n = 1
Test [1] has as its system BLK.
Test [2] deals with BMPR1A.
Test [3] deals with BMPR1B.
The test system of test [4] is BMPR2.
Test [5] has as its system BMX.
Test [6] relates to BRAF.
Test [7] deals with T1, BRK.
T1 construct: gene PTK6

In test [8] the test system is BRSK1.
Test [9] has as its system BRSK2.
The test system of test [10] is BTK.
The subject of test [11] is BUB1.
Test [12] relates to CAMK1B.
Test [13] has as its system CAMK1D.
Test [14] has as its system CAMK1G.
Test [15] concerns CAMK1.
The subject of test [16] is CAMK2A.
Test [17] deals with CAMK2B.
In test [18] the test system is CAMK2D.
Test [19] concerns CAMK2G.
Test [20] has as its system CAMK4.
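Further: KINOMEscan kinase panel screen.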

As to `O=C1NC(=O)C(N2CCc3ccccc32)=C1c1cccc(Cl)c1` [SB-408010], the “%Inh” value in test [1] came to 0%; in test [2] it was 23%; in [3], 0%; in test [4] it was 4%; in test [5], 26%; in test [6], 3%. Besides, the “%Inh” value in [7] stood at 0%; in test [8], 0%; in [9], 0%; in [10], 23%; in test [11], 0%; in [12], 0%. Besides, the “%Inh” value worked out at 17% in test [13]; 0% in test [14]; 24% in test [15]; 0% in [16]; 0% in test [17]; 10% in test [18]. Further, the “%Inh” value is reported as 0% in test [19] and 1% in [20].
Consider `Cc1nnc(-c2ccc3occ(-c4ccc(C(C)O)cc4)c3c2)o1` (stereo not shown), for which the “%Inh” value in [1] is reported as 2%; in test [2], 2%; in test [3], 23%; in test [4], 2%; in test [5], 44%; in [6] it was 1%. Besides, the “%Inh” value was 0% in test [7]; 10% in test [8]; 13% in test [9]; 0% in test [10]; 9% in test [11]; 0% in test [12]. Moreover, the “%Inh” value in test [13] is given as 0%; in [14], 0%; in test [15], 12%; in test [16] it was 3%; in test [17], 0%; in test [18] it was 6%. The “%Inh” value in [19] is listed as 11%; in test [20], 0%.
`CC(C)(C)n1cnc2c(N)ncnc21` [SKF-97359]: the “%Inh” value in test [1] was determined as 0%; in test [2], 0%; in test [3], 0%; in test [4] it was 36%; in test [5] it was 0%; in test [6] it was 0%. Besides, the “%Inh” value in test [7] amounted to 0%; in test [8], 0%; in [9], 3%; in test [10], 19%; in [11], 52%; in test [12] it was 63%. In addition, the “%Inh” value was 1% in test [13]; 0% in test [14]; 0% in [15]; 0% in [16]; 0% in [17]; 0% in test [18]. Also, the “%Inh” value in test [19] and in test [20] was 0% in each case.
As for `N#Cc1ccc(-c2cc(-c3c[nH]nc3-c3ccccn3)ccn2)cc1` [GW693028], the “%Inh” value is given as 17% in test [1]; 0% in [2]; 15% in test [3]; 6% in test [4]; 5% in test [5]; 11% in test [6]. Also, the “%Inh” value in test [7] was 30%; in test [8], 0%; in [9], 0%; in test [10], 0%; in test [11], 34%; in test [12], 3%. Besides, the “%Inh” value in [13] was determined as 1%; in test [14] it was 0%; in test [15], 1%; in [16], 0%; in test [17] it was 1%; in test [18] it was 0%. For the same compound, the “%Inh” value in [19] is on record as 13%; in [20], 0%.
Consider `Cc1cccc(Cn2ccn3c(=O)cc(N4CCOCC4)nc23)c1` [GSK2297542], for which the “%Inh” value in test [1] was 57%; in test [2] it was 0%; in test [3], 0%; in [4], 0%; in test [5], 27%; in [6], 4%. Also, the “%Inh” value in test [7] was 22%; in test [8], 0%; in test [9], 6%; in test [10], 0%; in [11] it was 34%; in [12] it was 19%. Also, the “%Inh” value in [13] came out at 70%; in [14], 9%; in test [15], 71%; in test [16], 0%; in test [17] it was 0%; in test [18], 9%. For the same compound, the figures for the “%Inh” value in [19] and in [20] were 28% and 20%, respectively.
On to `COc1ccc(S(=O)(=O)NC2CCN(c3cc(C)nc(Nc4cccc(C#N)c4)n3)CC2)cc1.O=C(O)C(F)(F)F` [GSK1653539], for which the “%Inh” value in test [1] was determined as 25%; in [2] it was 0%; in [3], 0%; in test [4], 0%; in test [5], 3%; in test [6], 0%. Also, the “%Inh” value was 0% in [7]; 0% in test [8]; 0% in [9]; 0% in [10]; 0% in [11]; 1% in [12]. Also, the “%Inh” value is 17% in [13]; 0% in test [14]; 0% in test [15]; 0% in test [16]; 0% in [17]; 6% in test [18]. The “%Inh” value was determined as 11% in test [19] and 0% in [20].
`c1ccc(-c2n[nH]cc2-c2ccnc3ccccc23)nc1` [GW271431]: the “%Inh” value in [1] is reported as 49%; in test [2], 0%; in test [3], 13%; in test [4] it was 0%; in [5], 22%; in test [6] it was 0%. The “%Inh” value in [7] turned out to be 22%; in test [8], 0%; in [9], 0%; in test [10], 0%; in test [11] it was 0%; in test [12], 23%. Further, the “%Inh” value turned out to be 28% in [13]; 13% in [14]; 23% in test [15]; 0% in test [16]; 0% in test [17]; 19% in test [18]. Further, the “%Inh” value in test [19] turned out to be 25%; in [20] it was 0%.
In the case of `O=c1cc(N2CCOCC2)nc2n(Cc3cccc(Cl)c3Cl)c(C3CC3)nn12` [GSK2358994], the “%Inh” value in test [1] turned out to be 0%; in [2], 15%; in [3] it was 0%; in [4], 13%; in test [5], 19%; in [6], 0%. The “%Inh” value in [7] was determined as 0%; in test [8] it was 3%; in test [9], 0%; in [10] it was 0%; in test [11], 0%; in test [12], 0%. Further, the “%Inh” value in [13] is 0%; in [14], 5%; in test [15] it was 0%; in test [16] it was 25%; in test [17], 10%; in test [18], 18%. For the same compound, the “%Inh” value in [19] came to 0%; in test [20] it was 5%.
